DAX1 inh-1: inhibitors of human orphan nuclear receptor DAX1 (NR0B1) | HEK293 Gal4-DAX1 luciferase reporter, luminescence | inhibition, % at 6.75 µM | hit rate 0.99% among 340,000 | AID 504766;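 active = inhibition above the mean over all tested compounds plus 3 SD, cut at about 4.2% in these data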;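 note: 0% = DAX1-transfected cells with DMSO and 100% = empty-vector control cells with DMSO; inhibition shows as a rise in luminescence from relieved DAX1 repression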
Target sequence (P51843 207-470 limits assumed): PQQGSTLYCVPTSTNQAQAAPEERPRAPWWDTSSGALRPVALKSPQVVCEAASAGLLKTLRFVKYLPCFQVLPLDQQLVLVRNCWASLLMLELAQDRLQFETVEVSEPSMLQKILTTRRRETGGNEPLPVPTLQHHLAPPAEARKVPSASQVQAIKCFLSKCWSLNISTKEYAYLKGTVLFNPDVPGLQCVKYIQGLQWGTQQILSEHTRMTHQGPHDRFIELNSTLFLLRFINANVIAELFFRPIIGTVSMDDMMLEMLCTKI
DAX1 inh-2: inhibitors of DAX1 repression of SF-1 activated StAR promoter. HEK293T StAR-luciferase reporter, SF-1/DAX-1 repression relief. inhibition, % at 6.8 µM. hit rate 1.1% among 370,000;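 active = inhibition above the mean over all tested compounds plus 3 SD, cut at about 3.6% in these data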;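 note: 0% = DAX-1 cells with DMSO and 100% = cells lacking DAX-1 with DMSO; higher inhibition means more luminescence from relief of DAX-1 repression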
FXN GAA850 act: activators of GAA850 frataxin (FXN) promoter; activation, % at 6 µM; AID 540364; hit rate 0.56% among 360,000; HEK293 lucGAA850 FXN promoter luciferase reporter, 24 h; percent of 10 µM SAHA response;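 active = activation above the average of all compounds screened plus 3 SD, cutoff fixed separately per campaign, cut at about 7.5% in these data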;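 note: 0% = DMSO wells and 100% = 10 µM SAHA wells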
hcDAF12 agonist: activators of H. contortus DAF-12 nuclear receptor; HEK293 hcDAF-12 lit1-tk-luc reporter, luminescence; 0% DMSO, 100% Δ7-dafachronic acid; activation, % at 6.8 µM; hit rate 1.4% among 370,000;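 active = activation above the mean of all tested compounds plus 3 SD, cut at about 5.5% in these data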;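 note: 100% = response to 3 µM Δ7-dafachronic acid high control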
hgDAF-12 ag: activates the H. glycines DAF-12 receptor ligand-binding domain | HEK293 GAL4-hgDAF12 UAS-luciferase reporter, agonist luminescence; normalized to butyrate control | activation, % at 6.8 µM | hit rate 1.8% among 370,000 | AID 687014;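 active = activation above a cutoff set at the mean of all screened compounds plus 3 SD, cut at about 10% in these data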;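 note: 0% = DMSO wells and 100% = sodium butyrate wells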
ssDAF12 agonist: activates DAF-12 receptor from parasite S. stercoralis. HEK293 ssDAF-12/GRIP1 lit1-tk-luc reporter, luminescence; % of 3 µM dafachronic acid response. activation, % at 6.8 µM. hit rate 1% among 370,000. AID 652126;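 active = activation above the mean over all tested compounds plus 3 SD, cut at about 0.9% in these data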;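 note: 0% = DMSO-only wells and 100% = 3 µM delta7-dafachronic acid wells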
GAA30 counter: activates GAA30 frataxin promoter, counter-screen for GAA850 activators | shares compounds with FXN GAA850 act | HEK293 lucGAA30 FXN promoter luciferase, 24 h; DMSO = 0%, 5 µM ipriflavone = 100% | activation, % at 6 µM | hit rate 66% among 1,900 | AID 588350;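 active = mean activation above the mean of solvent-only control wells plus 3 SD, cut at about 22% in these data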;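 note: counterscreen of GAA850 promoter hits where activity marks nonselective or luminescence artifacts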
GAA850 confirm: confirmation of GAA850 frataxin (FXN) promoter activators; shares compounds with FXN GAA850 act; hit rate 86% among 1,900; HEK293 lucGAA850 FXN promoter luciferase reporter, 24 h; 100% = activation by SAHA; activation, % at 6 µM;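 active = mean activation above a set limit taken from the primary screen, cut at about 8% in these data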;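 note: 0% = DMSO wells and 100% = 10 µM SAHA wells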
* = called active by the depositor; nt = not tested or not shown. Most compounds without a hit are left out; they make up all but 4.5% or so of the library.

SMILES	DAX1 inh-1	DAX1 inh-2	FXN GAA850 act	hcDAF12 agonist	hgDAF-12 ag	ssDAF12 agonist	GAA30 counter	GAA850 confirm
O=C(COC(=O)CNC(=O)c1ccccc1)Nc1ccc(Cl)cn1	0	0	-1	-1	-2	-1	nt	nt
COc1ccc(/C=C/C(=O)Nc2ccc(-n3nncc3-c3ccc(OC)c(OC)c3)cc2)cc1OC	-2	-2	8.9*	-7	-4	-3	23*	17*
CC1(Cc2ccccc2OC(F)(F)F)C(=O)Nc2ccc(-c3ccsc3)cc21 (stereo unspecified)	nt	-2	9.6*	1	2	-2	-2	3
C=CCOc1ccc2nc(NC(=O)OC)[nH]c2c1	0	2	7.7*	1	2	0	-12	41*
O=C(N/N=C/c1ccc(O)cc1)Nc1cccc2nsnc12	0	2	11*	-3	3	-2	57*	37*
Cc1ccc2nc(NC(=O)COC(=O)c3ccc(Br)o3)sc2c1	0	1	9.4*	6	6	0	88*	28*
CCCc1nnc2n1N=C(c1ccc(OC)c(OC)c1)CS2	3	0	12*	0	-1	-1	35*	13*
CC1=CC(C)(C)Nc2ccc(OC(=O)CN3C(=O)c4ccccc4C3=O)cc21	-2	-2	8.7*	-7	-13	-3	-14	18*
O=S(=O)(CC1NCc2ccccc21)NCCc1ccccc1 (stereo unspecified)	nt	1	nt	-4	2	-1	nt	nt
CC(C)CN1CCN(C(=O)COC(=O)c2ccc(S(C)(=O)=O)c([N+](=O)[O-])c2)CC1	nt	-1	9.7*	-1	-5	-1	70*	15*
CCCN(CCC)C(=O)c1cn(CC)c2ccc(S(=O)(=O)N3CCCCC3)cc2c1=O	0	-1	0	2	-2	-1	nt	nt
O=C(Nc1ccc(F)cc1Cl)C1CCCN1S(=O)(=O)c1cccc2cccnc12 (stereo unspecified)	nt	-2	nt	-4	1	-2	nt	nt
CCC(C)[C@H](NC(=O)OC(C)(C)C)C(=O)N[C@@H](Cc1ccccc1)C(=O)OC (stereo partly specified)	nt	0	nt	-1	-4	-1	nt	nt
CC(=O)Nc1cccc(-c2cc(C(C)=O)c3n(c2=O)CCC3)c1	nt	0	nt	-1	3	-1	nt	nt
Cc1cc(NC(=O)C(C)SCC(=O)Nc2cc(C(F)(F)F)ccc2N2CCCCC2)no1 (stereo unspecified)	-2	1	9.1*	0	2	-1	24*	16*
Cc1ccc2nc(-c3ccc(NS(=O)(=O)c4ccc(F)c(F)c4)cc3)sc2c1	2	5.8*	10*	6.4*	17*	1	108*	35*
COc1ccc(/C=C2\SC(=N)N(c3ccc(F)cc3)C2=O)cc1OC	0	0	8.3*	0	-1	-2	18	15*
CCOc1ccccc1N1CC(C(=O)Nc2cc(S(=O)(=O)N3CCOCC3)ccc2OC(C)C)CC1=O (stereo unspecified)	-1	0	10*	-2	-2	-2	16	7
Cc1ccsc1C(=O)N1CCc2ccccc2C1	2	0	8.4*	0	2	0	43*	15*
O=C(OCc1cn(Cc2ccc(F)cc2)nn1)N1CCOCC1	nt	0	nt	3	1	-1	nt	nt
CCOC(=O)c1cccc(NC(=O)CN(C)S(=O)(=O)c2ccco2)c1	nt	1	nt	-1	-1	-1	nt	nt
O=S(=O)(CC(CN1CCCCC1)N1CCCCC1)c1ccccc1 (stereo unspecified)	-1	-1	8.4*	0	-1	-1	76*	30*
COc1ccccc1/C=N/Nc1nncc2ccccc12	1	3	8.2*	1	9	0	104*	36*
CCN(CC)CCn1c(NC(=O)c2ccc(C(F)(F)F)cc2)nc2ccccc21	1	0	2	0	0	-1	nt	nt
COc1ccc(C(=O)Oc2ccc(/C=N/Nc3ccc(Cl)c(C(=O)O)c3)cc2OC)cc1	0	1	3	-1	0	0	nt	nt
SMILES	DAX1 inh-1	DAX1 inh-2	FXN GAA850 act	hcDAF12 agonist	hgDAF-12 ag	ssDAF12 agonist	GAA30 counter	GAA850 confirm
CC(C)c1ccc(N(C(=O)c2csnn2)C(C(=O)NC2CCCC2)c2ccncc2)cc1 (stereo unspecified)	4	1	20*	5	9	1	67*	24*
CC1CCCN(C(=O)Cn2c(=O)oc3cc(S(=O)(=O)N4CCCCC4)ccc32)C1 (stereo unspecified)	2	2	-1	0	-1	-1	nt	nt
O=C(NCc1ccc(C(=O)N2CCCC2)cc1)c1cccc(Br)c1	nt	0	nt	1	1	-1	nt	nt
CCOC(=O)c1[nH]c(C)c(C(=O)C(C)C)c1C	0	1	8.8*	-1	10	-1	77*	24*
CCc1cc(C(=O)NNC(=S)Nc2cccc(C)c2)cs1	2	2	2	1	6	-1	nt	nt
COc1cc2c(cc1OC)/C(=C/C(=O)c1ccccc1F)NCC2	0	1	8.3*	-2	-2	-1	17	12*
O=C(NCC1COc2ccccc2O1)c1ccccc1 (stereo unspecified)	1	1	7.6*	3	4	0	88*	27*
COc1ccc(CNC(=O)COc2cc3c(c4oc(=O)cc(C)c24)CCC(C)(C)O3)cc1	0	0	-1	2	-3	-1	nt	nt
CC(C)OC(=O)CSc1nc(N)c(C#N)cc1C#N	1	1	8.4*	2	4	-2	64*	29*
COc1ccc(-c2cc(C(F)(F)F)nc(S(=O)(=O)CCCC(=O)Nc3cc(C)on3)n2)cc1OC	-2	0	10*	0	-2	-1	58*	83*
CC(Cc1cnccn1)NC(=O)c1cc(COc2ccc(F)cc2F)on1 (stereo unspecified)	1	0	0	-2	-2	-1	nt	nt
CCCS/C(N)=N/N=C/c1cc(C)ccc1O	3	2	8.6*	4	11*	1	102*	33*
OC(c1ccccc1)(c1nc(-c2ccc3ccccc3c2)cs1)C(F)(F)F (stereo unspecified)	nt	0	3	0	3	-1	nt	nt
CN(C)S(=O)(=O)c1cc(NC(=O)CSc2nn(-c3ccc(Cl)cc3)c(=S)s2)ccc1Cl	-2	-1	11*	2	-1	-1	14	9.1*
COc1ccccc1NC(=O)CSc1nnc(-c2ccoc2C)o1	0	2	2	-1	2	0	nt	nt
CCCC[C@H]1C2CC(OC(=O)Nc3ccccc3C(F)(F)F)C(C2)[C@H]2CCCCN21 (stereo partly specified)	nt	0	nt	-2	2	-1	nt	nt
Cc1cccc2cc(/C=N/NC(=O)c3ccncc3)c(Cl)nc12	1	0	-1	0	0	-2	nt	nt

From PubChem
